# Experimental data as given in PubChem BioAssay (Tox21).
# Results filed as inconclusive are left out. Values without a mark were called inactive. Active and inactive are the calls of the source. Calls follow the shape of the full dose curve.
# Molecular target: Acetylcholinesterase (Homo sapiens) (UniProt P22303)
# Test: Acetylcholinesterase (AChE) small molecule antagonists: colormetric cell-based qHTS assay (AID 1347395); also: nearly all actives have a fitted effect of over 30% in size
# Settings: SH-SY5Y cells AChE activity, colorimetric (Ellman); series mostly up to 115 µM; activity, negative = inhibition: at the top concentration
# Text: National Center for Advancing Translational Sciences [NCATS]
# Division of Preclinical Innovation [DPI]
# U.S. Environmental Protection Agency [EPA]
# National Institutes of Environmental Health Sciences [NIEHS]
# National Toxicology Program [NTP]
# U.S. Food and Drug Administration [FDA]
# Acetylcholinesterase (AChE) is the primary cholinesterase in the body that hydrolyzes a key neurotransmitter, acetylcholine. Inhibition of AChE activity can lead to neurotoxicity. The known inhibitors include organophosphorous pesticides (OP), chemical warfare agents, drugs, and various phytochemicals.
# A homogenous cell-based assay using the Amplite Colormetric acetylcholinesterase assay kit (AAT Bioquest, Sunnyvale, CA) was used to evaluate the chemicals in the Tox21 10K library that inhibit AChE activity. The assay uses 5, 5-dithiobis-(2-nitrobenzoic acid) (DTNB) to quantify the thiocholine produced from the hydrolysis of acetylthiocholine by AChE from the SH-SY5Y cells.
# Tox21 Assay Protocol Summary:
# For the cell-based AChE assay, 2,000 SH-SY5Y cells in 4 uL/well were dispensed into black, clear-bottom 1536-well plates using a Multidrop Combi dispenser (Thermo Scientific, MA). The assay plates were incubated overnight at 37 C to allow cells to attach to the wells, followed by the transfer of 23 nL of compound or DMSO (vehicle control) by a Pintool Station (Wako Automation, CA). The plates were incubated for 30 min at 37 C and 5% CO2, followed by the addition of 4 uL of detection cocktail solution (DTNB, acetylthiocholine) into each well using a Flying Reagent Dispenser (Beckman Coulter, CA) and then 90 min incubation at 37 C.
# % is scaled to controls: 0 for no effect and ±100 for the full control effect; potency is read from the fitted curve at half-maximal effect.
# Chain of Acetylcholinesterase (Homo sapiens) (P22303 whole entry, looked up): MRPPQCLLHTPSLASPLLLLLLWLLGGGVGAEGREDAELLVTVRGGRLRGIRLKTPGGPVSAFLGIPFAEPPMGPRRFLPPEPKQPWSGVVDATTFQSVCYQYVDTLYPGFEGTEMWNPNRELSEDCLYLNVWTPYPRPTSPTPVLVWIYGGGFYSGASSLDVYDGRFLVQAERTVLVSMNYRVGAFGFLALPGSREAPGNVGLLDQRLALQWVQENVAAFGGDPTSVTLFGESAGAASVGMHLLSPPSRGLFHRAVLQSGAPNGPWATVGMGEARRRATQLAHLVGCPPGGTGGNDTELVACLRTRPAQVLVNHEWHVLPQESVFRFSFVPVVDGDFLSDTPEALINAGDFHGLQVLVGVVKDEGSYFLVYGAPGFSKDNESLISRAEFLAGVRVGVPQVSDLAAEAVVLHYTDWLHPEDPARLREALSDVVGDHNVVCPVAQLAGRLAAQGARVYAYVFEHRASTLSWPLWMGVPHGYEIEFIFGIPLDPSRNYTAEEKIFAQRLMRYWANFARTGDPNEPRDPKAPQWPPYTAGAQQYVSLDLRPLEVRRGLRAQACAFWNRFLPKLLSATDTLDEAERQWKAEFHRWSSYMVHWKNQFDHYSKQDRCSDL
SMILES,"activity, negative = inhibition",Potency
OC/C(Br)=C(\Br)CO,-1.13%,
CN(C)c1ccc(C(=C2C=CC(=[N+](C)C)C=C2)c2ccc(N(C)C)cc2)cc1,,70.6 µM (active)
OCCN1CCN(CCCN2c3ccccc3C=Cc3ccccc32)CC1,-3.24% [at 52.9 µM],
N=C(N)N,-1.51% [at 52.9 µM],
CCCCN(CCCC)C(=O)N(CCCC)CCCC,-1.85%,
COc1cc(C(=O)NCCCCCC(=O)O)cc(OC)c1OC,0.924% [at 52.9 µM],
Cc1cccc(C)c1,,inactive
COC(=O)c1cccnc1,,inactive
CCc1ccc(O)c(C(C)(C)C)c1,-0.026%,
Cc1cccnc1,,inactive
O=S(=O)(O)c1ccc2ccccc2c1,,inactive
CC(C)OC(=O)CCCCC(=O)OC(C)C,-1.84%,
CCOc1ccc(NC(N)=O)cc1,-2.16%,
Nc1ccn([C@@H]2O[C@H](CO)[C@@H](O)[C@@H]2O)c(=O)n1,1.35%,
COc1ccc(CCN(C)CCCN2CCc3cc(OC)c(OC)cc3CC2=O)cc1OC,2.6% [at 52.9 µM],
C[C@]12CC[C@H]3[C@@H](CCC4=CC(=O)CC[C@@]43C)[C@@H]1CC[C@@H]2C(=O)CO,,inactive
CCOC(=O)C1=NN(c2ccccc2)C(=O)C1,-6.85%,
NC(Cc1c[nH]c2ccccc12)C(=O)O (stereo not given),-0.893% [at 52.9 µM],
CCCCCCCC/C=C\CCCCCCCC(=O)OCCOC(=O)CCCCCCC/C=C\CCCCCCCC,-7.26%,
CCc1oc2ccccc2c1C(=O)c1cc(I)c(O)c(I)c1,-1.19% [at 52.9 µM],

SMILES,"activity, negative = inhibition",Potency
CC(=O)OCC(=O)[C@@]1(O)CC[C@H]2[C@@H]3CCC4=CC(=O)C=C[C@]4(C)[C@H]3[C@@H](O)C[C@@]21C,1.75% [at 52.9 µM],
CCOc1cc([N+](=O)[O-])c(OCC)cc1N1CCOCC1,10.1%,
Cc1nn(C)c(Oc2ccccc2)c1/C=N/OCc1ccc(C(=O)OC(C)(C)C)cc1,4.72%,
C/C=C/C=C/CCCCCCCO,-2.65%,
O=C(CS)Nc1ccccc1,3.77% [at 52.9 µM],
CCCCCCCCCC/C=C/C#N,-0.606%,
Nc1ccc([N+](=O)[O-])c(N)c1,31.1%,
COc1ccc(C(=O)c2ccccc2)c(O)c1,,inactive
O=C(Nc1ccccc1)c1cc([N+](=O)[O-])ccc1Cl,-8.7%,
COC(=O)c1ccc(C(=O)OC)c(C(=O)OC)c1,1.13%,
CC(O)C(=O)O (stereo not given),,inactive
Cc1cc(C)c(C)c(O)c1,0.0342%,
CCCCCCCCCCCC[N+](C)(C)CCCS(=O)(=O)[O-],0.321%,
COc1cc([C@@H]2c3cc4c(cc3[C@H](O)[C@H]3COC(=O)[C@H]23)OCO4)cc(OC)c1OC,,inactive
Nc1ccc(Cl)c(N)c1,,inactive
CC1=CCC2CC1C2(C)C (stereo not given),,inactive
CC(=O)Nc1ccc(C(=O)CCl)cc1,,inactive
O=CN(CCO)CCO,0.389%,
S=c1nccc[nH]1,-0.0969%,
CC(=O)[C@H]1CC[C@H]2[C@@H]3CC=C4C[C@@H](O)CC[C@]4(C)[C@H]3CC[C@]12C,,inactive
